PubChem BioAssay AID2665 (Vanderbilt High Throughput Screening Facility, 2010)
Activity calls are given as the source filed them. How the calls were made is not given here.

Tests used:
[1] = target: Muscarinic acetylcholine receptor M1 (Rattus norvegicus) (UniProt P08482); experiment: potentiation of ACh response at hM5 and rM1 – CHO cells, calcium, ACh EC10, single 30 µM, SAR follow-up (AID 2665); conditions: rat M1 potentiation, CHO calcium; at 30 µM; stronger effect = higher value;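 further: 100% = response to a maximal acetylcholine concentration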
[2] = target: Muscarinic acetylcholine receptor M5 (Homo sapiens) (UniProt P08912); experiment: as above; conditions: CHO hM5 calcium flux, ACh EC10 potentiation; at 30 µM; stronger effect = higher value
Sequence of Muscarinic acetylcholine receptor M5 (Homo sapiens) (P08912 whole entry, looked up): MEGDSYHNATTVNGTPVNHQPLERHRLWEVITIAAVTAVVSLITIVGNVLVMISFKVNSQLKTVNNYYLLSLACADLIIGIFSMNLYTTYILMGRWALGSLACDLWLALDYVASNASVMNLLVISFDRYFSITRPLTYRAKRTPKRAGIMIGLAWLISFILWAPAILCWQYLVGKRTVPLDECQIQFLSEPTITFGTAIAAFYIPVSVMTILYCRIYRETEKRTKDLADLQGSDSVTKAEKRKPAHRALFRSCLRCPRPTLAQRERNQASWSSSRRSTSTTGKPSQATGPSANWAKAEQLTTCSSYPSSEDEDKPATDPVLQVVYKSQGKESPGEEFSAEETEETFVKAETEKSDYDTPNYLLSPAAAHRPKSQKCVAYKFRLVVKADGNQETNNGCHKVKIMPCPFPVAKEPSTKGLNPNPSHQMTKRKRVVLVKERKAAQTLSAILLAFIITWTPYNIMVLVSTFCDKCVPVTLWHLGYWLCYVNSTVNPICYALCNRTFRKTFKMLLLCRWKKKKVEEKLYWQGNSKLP

## O=C1C(=O)N(Cc2ccc(F)cc2F)c2c(Cl)ccc(Cl)c21
[1]
  % ACh max response: 17.2%
[2]
  % ACh max response: 19.1% (inactive)

## COc1cccc(CN2C(=O)C(=O)c3c(Cl)ccc(Cl)c32)c1
[1]
  % ACh max response: 13.3%
[2]
  % ACh max response: 35.1% (inactive)

## Cc1ccc2c(c1)C(=O)C(=O)N2Cc1ccc(OC(F)(F)F)cc1
[1]
  % ACh max response: 13.8%
[2]
  % ACh max response: 18.9% (inactive)

## Cc1ccc2c(c1)C(=O)C(=O)N2Cc1ccccc1C(F)(F)F
[1]
  % ACh max response: 17.8%
[2]
  % ACh max response: 30.6% (inactive)

## O=C1C(=O)N(Cc2ccc(F)cc2F)c2ccc(Cl)cc21
[1]
  % ACh max response: 32.4%
[2]
  % ACh max response: 44.9% (active)

## O=C1C(=O)N(Cc2ccccc2C(F)(F)F)c2c(Cl)ccc(Cl)c21
[1]
  % ACh max response: 21.1%
[2]
  % ACh max response: 16% (inactive)

## O=C1C(=O)N(Cc2ccc(Br)cc2)c2ccc(Cl)cc21
[1]
  % ACh max response: 26.1%
[2]
  % ACh max response: 32% (inactive)

## O=C1C(=O)N(Cc2ccc(OC(F)(F)F)cc2)c2c(Cl)cccc21
[1]
  % ACh max response: 43.6%
[2]
  % ACh max response: 72.3% (active)

## O=C1C(=O)N(Cc2ccc(Br)cc2)c2ccc(OC(F)(F)F)cc21
[1]
  % ACh max response: 13.2%
[2]
  % ACh max response: 47.6% (active)

## O=C1C(=O)N(Cc2c(F)cccc2F)c2ccc(OC(F)(F)F)cc21
[1]
  % ACh max response: 13.6%
[2]
  % ACh max response: 29.8% (inactive)

## O=C1C(=O)N(Cc2ccccc2F)c2ccc(Cl)cc21
[1]
  % ACh max response: 23%
[2]
  % ACh max response: 36.3% (inactive)

## O=C1C(=O)N(Cc2c(F)cccc2F)c2ccc(Cl)cc21
[1]
  % ACh max response: 27.3%
[2]
  % ACh max response: 31.8% (inactive)

## COc1ccc(CN2C(=O)C(=O)c3cccc(F)c32)cc1
[1]
  % ACh max response: 54.6%
[2]
  % ACh max response: 44.4% (active)

## O=C1C(=O)N(Cc2ccccc2Cl)c2ccccc21
[1]
  % ACh max response: 43.4%
[2]
  % ACh max response: 42% (active)

## COc1cccc(CN2C(=O)C(=O)c3cc(C)ccc32)c1
[1]
  % ACh max response: 14.5%
[2]
  % ACh max response: 29.6% (inactive)

## O=C1C(=O)N(Cc2ccccc2C(F)(F)F)c2ccc(Cl)cc21
[1]
  % ACh max response: 29.6%
[2]
  % ACh max response: 48.4% (active)

## COc1ccc(-c2ccc(CN3C(=O)C(=O)c4ccccc43)cc2)cc1
[1]
  % ACh max response: 20.1%
[2]
  % ACh max response: 30.8% (inactive)

## O=C1C(=O)N(Cc2ccc(OC(F)(F)F)cc2)c2ccc(Cl)cc21
[1]
  % ACh max response: 31.3%
[2]
  % ACh max response: 47.1% (active)

## Cc1ccccc1CN1C(=O)C(=O)c2cc(OC(F)(F)F)ccc21
[1]
  % ACh max response: 26.2%
[2]
  % ACh max response: 60% (active)

## O=C1C(=O)N(Cc2ccc(Br)cc2F)c2c(Cl)ccc(Cl)c21
[1]
  % ACh max response: 9.93%
[2]
  % ACh max response: 12.4% (inactive)

## O=C1C(=O)N(Cc2ccc(F)cc2F)c2ccc(F)cc21
[1]
  % ACh max response: 47.3%
[2]
  % ACh max response: 60.3% (active)

## O=C1C(=O)N(Cc2c(F)cccc2F)c2c(Cl)ccc(Cl)c21
[1]
  % ACh max response: 16.4%
[2]
  % ACh max response: 12.2% (inactive)

## Cc1cccc2c1N(Cc1c(F)cccc1F)C(=O)C2=O
[1]
  % ACh max response: 17.3%
[2]
  % ACh max response: 14.4% (inactive)

## O=C1C(=O)N(Cc2c(F)cccc2F)c2c(Cl)cccc21
[1]
  % ACh max response: 38.8%
[2]
  % ACh max response: 23.6% (inactive)

## O=C1C(=O)N(CCc2ccc(Br)cc2)c2ccccc21
[1]
  % ACh max response: 52.4%
[2]
  % ACh max response: 65% (active)

## COc1ccc(CN2C(=O)C(=O)c3c(Cl)ccc(Cl)c32)cc1
[1]
  % ACh max response: 18.6%
[2]
  % ACh max response: 11.7% (inactive)

## O=C1C(=O)N(Cc2ccccc2F)c2c(F)cccc21
[1]
  % ACh max response: 42.7%
[2]
  % ACh max response: 42.4% (active)

## Cc1ccccc1CN1C(=O)C(=O)c2cc(Cl)ccc21
[1]
  % ACh max response: 27.6%
[2]
  % ACh max response: 47.3% (active)

## O=C1C(=O)N(Cc2ccccc2F)c2ccccc21
[1]
  % ACh max response: 38.9%
[2]
  % ACh max response: 24.5% (active)

## O=C1C(=O)N(Cc2c(F)cccc2F)c2ccc(F)cc21
[1]
  % ACh max response: 27.6%
[2]
  % ACh max response: 31.1% (inactive)

## O=C1C(=O)N(Cc2ccc(OC(F)(F)F)cc2)c2ccccc21
[1]
  % ACh max response: 54.7%
[2]
  % ACh max response: 60.5% (active)

## O=C1C(=O)N(Cc2ccc(C(F)(F)F)cc2)c2ccc(OC(F)(F)F)cc21
[1]
  % ACh max response: 25.7%
[2]
  % ACh max response: 67.2% (active)

## O=C1C(=O)N(Cc2ccc(Br)cc2F)c2c(F)cccc21
[1]
  % ACh max response: 39.2%
[2]
  % ACh max response: 46.3% (active)

## Cc1ccc2c(c1)C(=O)C(=O)N2Cc1ccccc1Cl
[1]
  % ACh max response: 16.8%
[2]
  % ACh max response: 24.3% (inactive)

## O=C1C(=O)N(Cc2ccc(-c3ccc(F)nc3)cc2)c2ccccc21
[1]
  % ACh max response: 41%
[2]
  % ACh max response: 46% (active)

## Cc1ccccc1CN1C(=O)C(=O)c2cccc(F)c21
[1]
  % ACh max response: 30.2%
[2]
  % ACh max response: 27.5% (inactive)

## O=C1C(=O)N(Cc2ccccc2Cl)c2c(F)cccc21
[1]
  % ACh max response: 18.5%
[2]
  % ACh max response: 20.3% (inactive)

## O=C1C(=O)N(Cc2ccccc2F)c2ccc(OC(F)(F)F)cc21
[1]
  % ACh max response: 11.3%
[2]
  % ACh max response: 51.8% (active)

## O=C1C(=O)N(Cc2ccccc2F)c2c(Cl)ccc(Cl)c21
[1]
  % ACh max response: 12.4%
[2]
  % ACh max response: 14.7% (inactive)

## O=C1C(=O)N(Cc2ccc(-c3ccc(Cl)c(Cl)c3)cc2)c2ccc(OC(F)(F)F)cc21
[2]
  % ACh max response: 73.5% (active)

## Cc1ccccc1CN1C(=O)C(=O)c2ccccc21
[1]
  % ACh max response: 43.2%
[2]
  % ACh max response: 36.3% (active)

## O=C1C(=O)N(Cc2ccc(-c3ccccc3)cc2)c2ccc(OC(F)(F)F)cc21
[2]
  % ACh max response: 82.7% (active)

## O=C1C(=O)N(Cc2ccccc2F)c2ccc(F)cc21
[1]
  % ACh max response: 40.1%
[2]
  % ACh max response: 46.2% (active)

## Cc1cccc2c1N(Cc1ccc(F)cc1F)C(=O)C2=O
[1]
  % ACh max response: 32.6%
[2]
  % ACh max response: 33.8% (inactive)

## O=C1C(=O)N(Cc2ccc(OC(F)(F)F)cc2)c2c(F)cccc21
[1]
  % ACh max response: 51.8%
[2]
  % ACh max response: 57.7% (active)

## O=C1C(=O)N(Cc2ccc(OC(F)(F)F)cc2)c2c(Cl)ccc(Cl)c21
[1]
  % ACh max response: 16%
[2]
  % ACh max response: 23.2% (inactive)

## COc1ccc(CN2C(=O)C(=O)c3cc(Cl)ccc32)cc1
[1]
  % ACh max response: 20.3%
[2]
  % ACh max response: 32.6% (inactive)

## O=C1C(=O)N(Cc2ccccc2Cl)c2ccc(Cl)cc21
[1]
  % ACh max response: 21.3%
[2]
  % ACh max response: 44.4% (active)

## O=C1C(=O)N(Cc2ccc(F)cc2F)c2c(Cl)cccc21
[1]
  % ACh max response: 64.6%
[2]
  % ACh max response: 61.6% (active)

## O=C1C(=O)N(Cc2ccccc2Cl)c2ccc(OC(F)(F)F)cc21
[1]
  % ACh max response: 12.3%
[2]
  % ACh max response: 51.9% (active)

## COc1ccccc1-c1ccc(CN2C(=O)C(=O)c3cc(OC(F)(F)F)ccc32)cc1
[2]
  % ACh max response: 72.6% (active)

## O=C1C(=O)N(Cc2ccc(-c3ccc(F)nc3)cc2)c2ccc(OC(F)(F)F)cc21
[2]
  % ACh max response: 78.8% (active)

## CCCOc1ccc(-c2ccc(CN3C(=O)C(=O)c4cc(OC(F)(F)F)ccc43)cc2)cc1
[2]
  % ACh max response: 31.8% (inactive)

## O=C1C(=O)N(Cc2ccc(-c3ccc(Cl)cc3)cc2)c2ccc(OC(F)(F)F)cc21
[2]
  % ACh max response: 45.5% (active)

## COc1cccc(CN2C(=O)C(=O)c3cccc(F)c32)c1
[1]
  % ACh max response: 51.1%
[2]
  % ACh max response: 52% (active)

## COc1ccc(CN2C(=O)C(=O)c3cccc(Cl)c32)cc1
[1]
  % ACh max response: 49.4%
[2]
  % ACh max response: 30.3% (active)

## O=C1C(=O)N(Cc2ccc(Br)cc2F)c2ccccc21
[1]
  % ACh max response: 49.2%
[2]
  % ACh max response: 48.5% (active)

## O=C1C(=O)N(Cc2ccccc2C(F)(F)F)c2c(Cl)cccc21
[1]
  % ACh max response: 31.1%
[2]
  % ACh max response: 14% (inactive)

## O=C1C(=O)N(Cc2ccc(-c3cc(F)ccc3F)cc2)c2ccc(OC(F)(F)F)cc21
[2]
  % ACh max response: 80.9% (active)

## COc1ccc(CN2C(=O)C(=O)c3ccccc32)cc1
[1]
  % ACh max response: 43.6%
[2]
  % ACh max response: 29.2% (active)

## O=C1C(=O)N(CCc2ccc(Br)cc2)c2ccc(OC(F)(F)F)cc21
[2]
  % ACh max response: 81.1% (active)

## COc1ccc(CN2C(=O)C(=O)c3cc(OC(F)(F)F)ccc32)cc1
[1]
  % ACh max response: 12.7%
[2]
  % ACh max response: 60.7% (active)

## COc1ccc(-c2ccc(CN3C(=O)C(=O)c4cc(OC(F)(F)F)ccc43)cc2)cc1
[2]
  % ACh max response: 46% (active)

## CCCOc1ccc(-c2ccc(CN3C(=O)C(=O)c4ccccc43)cc2)cc1
[1]
  % ACh max response: 24.2%
[2]
  % ACh max response: 48.6% (active)

## O=C1C(=O)N(Cc2ccc(Br)cc2)c2c(F)cccc21
[1]
  % ACh max response: 62.7%
[2]
  % ACh max response: 51.7% (active)

## O=C1C(=O)N(Cc2ccc(-c3ccsc3)cc2)c2ccc(OC(F)(F)F)cc21
[2]
  % ACh max response: 92.3% (active)

## O=C1C(=O)N(Cc2ccc(-c3ccc(Cl)nc3)cc2)c2ccc(OC(F)(F)F)cc21
[2]
  % ACh max response: 88.2% (active)

## Cn1cc(-c2ccc(CN3C(=O)C(=O)c4cc(OC(F)(F)F)ccc43)cc2)cn1
[2]
  % ACh max response: 86.8% (active)

## O=C1C(=O)N(Cc2ccc(-c3ccc(Cl)c(Cl)c3)cc2)c2ccccc21
[1]
  % ACh max response: 35.3%
[2]
  % ACh max response: 56.3% (active)

## COc1ccc(CCN2C(=O)C(=O)c3cc(OC(F)(F)F)ccc32)cc1
[2]
  % ACh max response: 88.3% (active)

## O=C1C(=O)N(Cc2c(F)cccc2F)c2ccccc21
[1]
  % ACh max response: 36.6%
[2]
  % ACh max response: 17.4% (inactive)

## O=C1C(=O)N(Cc2ccc(F)cc2F)c2c(F)cccc21
[1]
  % ACh max response: 64.4%
[2]
  % ACh max response: 68.9% (active)

## O=C1C(=O)N(Cc2ccc(C(F)(F)F)cc2)c2ccc(Cl)cc21
[1]
  % ACh max response: 44.1%
[2]
  % ACh max response: 67.4% (active)

## Cc1ccc2c(c1)C(=O)C(=O)N2Cc1ccccc1C
[1]
  % ACh max response: 20.2%
[2]
  % ACh max response: 29.9% (inactive)
